Assay outcomes (PubChem)
Only a selection was taken, and hits are over-represented in it overall.
U2OS ROS induce = inducers of reactive oxygen species in cancer cells. U2OS ROS induction, H2DCF-DA fluorescence. ROS induction (% of piperlongumine), % at 10 µM. 2% of 46,000 active; in the data active means ROS induction above about 79%, passing the limit was not always enough
Each line names hits and unclear results; the compound was inactive in the other large screens.

CN(C)c1cc(N=C2CCCN2c2ccccc2)c2ccccc2n1	none
Nc1cc(N)nc(SCC(=O)N2CCN(c3ccc(Cl)cc3)CC2)n1	U2OS ROS induce 86
CSc1cccc(NC(=S)NCCN(C2CCCCC2)C2CCCC2)c1	none
Cn1ccc(/C=C2/CCC/C(=C\c3ccn(C)n3)C2=O)n1	none
Clc1ccc(-c2cnc3n2CCC3)cc1Cl	none
C=CCN1C(=O)[C@@]2(O[C@@H](CCO)[C@H]([Si](C)(C)c3ccc(OC)cc3)[C@H]2C)c2cc(N3CCOC3=O)ccc21	none
CC(C)CN(CC(C)C)C(=O)COc1ccc(C(C)(C)C)cc1	none
COCCOC(=O)N1C(=O)[C@@]2(c3ccccc31)[C@H](c1ccccc1OCCO)N1[C@H](c3ccccc3)[C@H](c3ccccc3)OC(=O)[C@H]1[C@@H]2C(=O)N1CCN(c2ncccn2)CC1	U2OS ROS induce 111.3
C[C@H]1CN([C@@H](C)CO)C(=O)c2cccc(NC(=O)C3CC3)c2O[C@@H]1CN(C)Cc1ccc(Oc2ccccc2)cc1	U2OS ROS induce 94
Cc1ccc(S(=O)(=O)Nc2cccc3c2O[C@H](CN(C)Cc2ccc(Oc4ccccc4)cc2)[C@@H](C)CN([C@@H](C)CO)C3=O)cc1	none
O=C(Cn1c2ccccc2c2cn[nH]c(=O)c21)NCCC1=CCCCC1	none
COc1cc(-c2nc(Nc3ccc(C)c(F)c3)c3ccccc3n2)cc(OC)c1OC	none
C[C@@H]1CCCCO[C@@H](CN(C)C(=O)CCC(F)(F)F)[C@@H](C)CN([C@H](C)CO)C(=O)c2cc(NC(=O)C3CCCCC3)ccc2O1	none
C[C@H]1CN([C@@H](C)CO)C(=O)Cc2cc(NC(=O)Cc3cn(C)c4ccccc34)ccc2O[C@H]1CN(C)CC1CCCCC1	none
COc1ccc2[nH]c3c(=O)n(CCC(=O)NCCc4ccc(OC)c(OC)c4)c(=S)[nH]c3c2c1	none
C[C@H](CO)N1C[C@H](C)[C@H](CN(C)Cc2ccc(Oc3ccccc3)cc2)Oc2ccc(NC(=O)Cc3cn(C)c4ccccc34)cc2CC1=O	none
CC1Sc2cc(S(=O)(=O)NCc3ccccc3)ccc2NC1=O (stereo not given)	none
CCn1cc(CCCC(=O)N2CCc3ccccc32)c2ccccc21	none
C[C@H]1CN([C@@H](C)CO)C(=O)c2cc(NC(=O)NC3CCCCC3)ccc2O[C@@H]1CN(C)Cc1ccc(-c2ccccc2)cc1	U2OS ROS induce 137
CCOC(=O)c1sc2nc(C)nc(N3CCC(C)CC3)c2c1C	none
COCCOC(=O)N1C(=O)[C@@]2(c3cc(C#CCCO)ccc31)[C@H](C(N)=O)[C@H]1C(=O)O[C@H](c3ccccc3)[C@H](c3ccccc3)N1[C@@H]2c1ccc(OCCO)cc1	none
O=C(NCCCN1CCOCC1)c1ccc2c(=O)n(CCCN3CCCC3=O)c(=S)[nH]c2c1	none
Cc1ccc(S(=O)(=O)c2cc3c(=O)n4ccccc4nc3n(Cc3ccccc3)c2=N)cc1	none
C[C@H]1CN([C@@H](C)CO)C(=O)c2cc(NC(=O)C3CCCCC3)ccc2O[C@@H]1CN(C)Cc1ccc(Oc2ccccc2)cc1	U2OS ROS induce 89
COc1cc2oc(-c3ccccc3)cc(=O)c2c(OC)c1OC	U2OS ROS induce 90
O=C1N(CCS(=O)(=O)c2ccccc2)Cc2ccccc2C[C@]12N=C(c1ccc(OCCCO)cc1)O[C@@H]2c1ccccc1	U2OS ROS induce 99
Cc1ccccc1-n1c(SCC(=O)c2ccc(Cl)cc2)nc2[nH]ncc2c1=O	none
Cc1ccc(S(=O)(=O)N(C)CC(=O)Nc2ccc(Cl)cc2C(F)(F)F)cc1	none
COc1ccc(-c2oc3c(OC)c(OC)c(OC)c(O)c3c(=O)c2OC)cc1OC	U2OS ROS induce 102
O=C(c1ccccc1)N1Cc2ccccc2[C@H]2OC(c3ccc(OCCCO)cc3)=N[C@@]2(CCS(=O)(=O)c2ccccc2)C1=O	U2OS ROS induce 100
CC1(C)Cc2c(c(N3CCOCC3)nc3sc4c(NCCN5CCOCC5)ncnc4c23)CS1	none
O=C(Cc1ccc(-n2c(=S)[nH]c3ccccc3c2=O)cc1)N1CCCC1	none
O=C(NCc1cccnc1)c1cnn2c(C(F)F)cc(C3CC3)nc12	none
CCn1c(SCC(=O)N2CCN(c3ccccc3)CC2)nnc1-c1cc2cc(Cl)ccc2o1	none
COCCOC(=O)N1C(=O)[C@@]2(c3cc(C#Cc4ccc(OC)cc4)ccc31)[C@H](c1ccccc1OCCO)N1[C@H](c3ccccc3)[C@H](c3ccccc3)OC(=O)[C@H]1[C@@H]2C(=O)NC[C@H](O)c1ccccc1	none
O=C(Cn1cnc2c(nnn2-c2cccc(Cl)c2)c1=O)N1CCCc2ccccc21	none
O=C(CNc1ccc(Cc2ccncc2)cc1)c1cccc2ccccc12	none
CCOc1ccc(Nc2nc(N3CCCCC3)nc(N3CCCCC3)n2)cc1	none
C[C@H](CO)N1C[C@H](C)[C@@H](CN(C)Cc2ccccc2)Oc2c(NC(=O)NC3CCCCC3)cccc2C1=O	none
CCC(C)NC(=O)c1cc(-c2ccc(F)cc2)no1 (stereo not given)	none
COc1ccc(S(=O)(=O)Nc2cccc3c2O[C@H](CN(C)Cc2ccc(Cl)c(Cl)c2)[C@H](C)CN([C@@H](C)CO)C3=O)cc1	U2OS ROS induce 84
COc1ccc2[nH]c3c(=O)n(CCCCC(=O)NCc4ccccc4)c(=S)[nH]c3c2c1	none
CCOc1ccc2c(c1)sc(=NC(=O)CCOc1ccccc1)n2C	none
O=C(O)CC1(Cc2nc(-c3ccc(Cl)cc3)no2)CCCC1	none
C[C@@H]1CN([C@H](C)CO)C(=O)c2cccc(NC(=O)NC3CCCCC3)c2O[C@@H]1CN(C)Cc1ccc(-c2ccccc2)cc1	U2OS ROS induce 101
COC(=O)c1ccccc1NC(=O)Cc1ccc(Cl)cc1	none
COc1cccc(S(=O)(=O)N(C)C[C@@H]2Oc3ncc(-c4cccc(F)c4)cc3C(=O)N([C@H](C)CO)C[C@@H]2C)c1	none
COc1ccc(-c2cc(-c3ccccc3)c(C#N)c(SC3CCCCC3O)n2)cc1 (stereo not given)	none
COc1ccc(OCC(=O)Nc2cccc(-c3cnc4ccccc4n3)c2)cc1	none
Cc1cc(C)c2nc(NC3=NC(c4ccccc4)CC(=O)N3)nc(C)c2c1 (stereo not given)	U2OS ROS induce 114.5
C[C@@H]1CN([C@@H](C)CO)C(=O)c2cc(NC(=O)C3CCCCC3)ccc2O[C@@H]1CN(C)Cc1ccc(Oc2ccccc2)cc1	none
COc1ccc([Si](C)(C)[C@H]2[C@H](CCn3cc(CCO)nn3)O[C@@]3(C(=O)N(Cc4ccc(N5CCOC5=O)cc4)c4ccccc43)[C@@H]2C)cc1	U2OS ROS induce 145.4
COc1ccc(-n2nnc3c(SCC(=O)N4CCc5ccccc54)ncnc32)cc1	none
COc1ccc(S(=O)(=O)N(C)CC(=O)Nc2ccccc2F)cc1Cl	none
COc1cc2oc(-c3ccccc3)cc(=O)c2c(O)c1OC	none
O=C(c1cc(-c2ccc(F)cc2)n[nH]1)N1CCN(c2cccc(Cl)c2)CC1	none
CCOC(=O)c1c(N)n[nH]c1C	none
CCOC(=O)c1c(NC(=O)c2ccco2)sc2c1CCCC2=O	none
COc1ccc(NS(=O)(=O)c2cc(Br)cnc2N)cc1	none
Cc1nccc2[nH]c(=O)c(C(=O)NCc3ccc(Cl)cc3)cc12	none
CCC(C(=O)NC(C)C)n1c2ccccc2c2nc(=O)cc(C)n21 (stereo not given)	none
COc1ccc(C#Cc2cnc3c(c2)C(=O)N([C@H](C)CO)C[C@H](C)[C@H](CN(C)C(=O)NC(C)C)O3)cc1OC	none
